Reference: PubChem BioAssay (Tox21)
Several values for one entry are separate records, joined by “and”; a condition that tells them apart may be missing. Equal entries are not always repeated. Records with an inconclusive call do not appear. Entries that show only a call come without a potency. Some compounds were tested as several samples or in several runs, with calls that do not always agree. Activity calls are given as the source filed them. Unless noted, calls come from the whole dose curve; as a rule, active = well fitted curve in the direction sought with a large enough effect in the repeat runs; inconclusive = weak or mixed curves; inactive = no such curve, though single readings can be large; an effect the other way counts as inactive or inconclusive.

How the values were obtained:
[1] = qHTS assay to identify small molecule agonists of the RXR signaling pathway - cell viability counter screen (AID 1159529); note: nearly all actives have a fitted effect of over 50% in size; note: potency is the fitted concentration of half-maximal effect
Outline: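 Compounds dissolved in DMSO were pinned onto HEK 293T cells carrying a beta-lactamase reporter under RXR-alpha control and incubated 16 hr. Cytotoxicity was then quantified by CellTiter-Glo luminescence.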

[2] = qHTS assay to identify small molecule antagonists of the retinoic acid receptor (RAR) signaling pathway (AID 1159552; note: nearly all actives have a fitted effect of over 50% in size)
Outline: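 Test chemicals and DMSO controls were pin-transferred onto C3RL4 cells a day after seeding; retinol (1 uM final) followed at once. Luminescent reporter output was quantified after 6 hr of co-incubation and 30 min with detection reagent.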

[3] = qHTS assay to identify small molecule agonists of the retinoic acid receptor (RAR) signaling pathway (AID 1159553); note: potency is the fitted concentration of half-maximal effect
Outline: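 Compounds dissolved in DMSO were pinned onto C3RL4 cells seeded the previous day, and plates were held 6 hr at 37 C. RARE-driven luciferase output was then read by luminescence.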

[4] = qHTS assay to identify small molecule antagonists of the estrogen related receptor (ERR) signaling pathway from Tox21 library - cell viability counter screen (AID 1224834); note: nearly all actives have a fitted effect of over 30% in size; note: potency is the fitted concentration of half-maximal effect
Outline: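 In this quantitative HTS format, ERR cells receive compounds in DMSO and are incubated for 17.5 h at 37 C. Live-cell protease activity is then detected with CellTiter-Fluor.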

[5] = target: Luciferin 4-monooxygenase (Photinus pyralis) (UniProt P08659); test: qHTS assay to identify small molecule inhibitors of firefly luciferase (AID 1224835); note: nearly all actives have a fitted effect of over 25% in size; note: potency is the fitted concentration of half-maximal effect
Outline: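 Biochemical qHTS: compounds run as interplate titrations against purified firefly enzyme, with D-luciferin and ATP each at its KM concentration. Light output recorded by CCD imaging.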

[6] = qHTS assay to identify small molecule agonists of the constitutive androstane receptor (CAR) signaling pathway - cell viability counter screen (AID 1224836); note: series mostly up to about 92 µM; nearly all actives have a fitted effect of over 45% in size
Outline: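 23 h treatment, 37 C, 5% CO2. Cell line: HepG2 stably expressing hCAR with a CYP2B6-2.2kb construct. Co-treatment: PK11195, 0.75 uM final. Read-out: CellTiter-Fluor fluorescence intensity.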

[7] = qHTS assay to identify small molecule antagonists of the constitutive androstane receptor (CAR) signaling pathway - cell viability counter screen (AID 1224837); note: series mostly up to about 92 µM; nearly all actives have a fitted effect of over 45% in size
Outline: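 In quantitative HTS format, compounds at 15 concentrations were applied to HepG2 cells double-transfected with hCAR and CYP2B6-2.2kb under 50 nM CITCO stimulation; live-cell protease activity was read after 23 hr via CellTiter-Fluor.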

[8] = target: Nuclear receptor subfamily 1 group I member 3 (Homo sapiens) (UniProt Q14994); test: qHTS assay to identify small molecule antagonists of the constitutive androstane receptor (CAR) signaling pathway (AID 1224838); note: nearly all actives have a fitted effect of over 40% in size
Outline: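 CITCO-stimulated (50 nM final) HepG2 cells stably transfected with hCAR and CYP2B6-2.2kb luciferase were exposed to compounds at 15 concentrations for 24 h at 37 C/5% CO2. A luciferase reagent was added and luminescence recorded after 30 min.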

[9] = target: Nuclear receptor subfamily 1 group I member 3 (Homo sapiens) (UniProt Q14994); test: qHTS assay to identify small molecule agonists of the constitutive androstane receptor (CAR) signaling pathway (AID 1224839); note: nearly all actives have a fitted effect of over 15% in size; note: potency is the fitted concentration of half-maximal effect
Outline: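 Compounds tested at 15 concentrations on HepG2 cells stably harbouring hCAR and CYP2B6-2.2kb reporter constructs, co-treated with PK11195 (0.75 uM final), 24 h at 37 C; luminescent reporter signal quantified.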

[10] = qHTS assay to identify small molecule antagonists of the estrogen related receptor signaling pathway with the pleiotropic PPARgamma coactivator (PGC) from Tox21 10K library - cell viability counter screen (AID 1224840; active = well fitted cell-killing curve with a large enough effect in the repeat runs, not every such curve was filed as active; note: nearly all actives have a fitted effect of over 40% in size; note: potency is the fitted concentration of half-maximal effect)
Outline: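 Viability counter screen, PGC/ERR cells: 17.5 h compound exposure at 37 C, CellTiter-Fluor fluorescence endpoint.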

[11] = qHTS assay to identify small molecule antagonists of the estrogen related receptor signaling pathway with the pleiotropic PPARgamma coactivator (PGC) from Tox21 10K library (AID 1224841; call rule not given here; note: actives are mostly falling curves and most rising ones were filed inactive; nearly all actives have a fitted effect of over 50% in size; note: potency is the fitted concentration of half-maximal effect)
Outline: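 In the PGC/ERR line, DMSO solutions of test chemicals are pin-delivered to 2,000 cells/well six hours after dispensing. Following eighteen hours' incubation, One-Glo reagent is added and luminescence recorded.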

[12] = qHTS assay to identify small molecule agonists of the estrogen related receptor signaling pathway with the pleiotropic PPARgamma coactivator (PGC) from Tox21 10K library (AID 1224842); note: nearly all actives have a fitted effect of over 15% in size
Outline: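 PGC/ERR reporter cell line, 2,000 cells per well, incubated 6 h at 37 C before 23 nL compound in DMSO was added. After 18 h at 37 C, One-Glo luminescence read following 30 min at room temperature.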

[13] = target: Thyrotropin receptor (Homo sapiens) (UniProt P16473); test: qHTS assay to identify small molecule agonists of the thyroid stimulating hormone receptor (TSHR) signaling pathway (AID 1224843; calls by dose curve; note: nearly all actives have a fitted effect of over 45% in size; note: potency is the fitted concentration of half-maximal effect)
Outline: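 HEK293/TSHR, 800 cells/well; cpd 30 min RT; add cAMP-d2 + anti-cAMP-cryptate, 1 h RT; fluorescence read on plate reader. 15-pt titration, n=3.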

[14] = qHTS assay to identify small molecule antagonists of the retinoid acid receptor (RAR) signaling pathway - cell viability counter screen (AID 1159551); note: nearly all actives have a fitted effect of over 35% in size; note: potency is the fitted concentration of half-maximal effect
Outline: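 Viability of C3RL4 cells is quantified from ATP by luminescence after 6 h treatment at 37 C with compounds and 1 uM retinol.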

[15] = qHTS assay to identify small molecule antagonists of the estrogen related receptor (ERR) signaling pathway - cell viability counter screen (AID 1224818); note: series mostly up to about 46 µM
Outline: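 Cytotoxicity check run alongside the ERR antagonist screen: cells exposed to test compounds 17.5 h at 37 C, viability taken as CellTiter-Fluor fluorescence intensity.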

[16] = qHTS assay to identify small molecule antagonists of the estrogen related receptor signaling pathway with the pleiotropic PPARgamma coactivator (PGC) cell viability counter screen (AID 1224822; note: series mostly up to about 46 µM)
Outline: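 Viable cell signal (CellTiter-Fluor, 30 min, 37 C/5% CO2) was measured in PGC/ERR cells after a 17.5 h compound incubation.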

Nuclear receptor subfamily 1 group I member 3 (Homo sapiens), sequence (Q14994 whole entry, looked up): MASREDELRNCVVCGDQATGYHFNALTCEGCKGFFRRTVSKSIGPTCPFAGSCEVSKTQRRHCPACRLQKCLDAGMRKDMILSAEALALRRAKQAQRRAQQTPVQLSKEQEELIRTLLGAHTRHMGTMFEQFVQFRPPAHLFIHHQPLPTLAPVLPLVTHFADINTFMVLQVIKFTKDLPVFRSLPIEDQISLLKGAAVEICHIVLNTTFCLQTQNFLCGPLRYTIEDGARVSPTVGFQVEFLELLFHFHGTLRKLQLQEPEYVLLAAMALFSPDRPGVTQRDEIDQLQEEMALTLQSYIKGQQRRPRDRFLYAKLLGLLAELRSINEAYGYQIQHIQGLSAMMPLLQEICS
Luciferin 4-monooxygenase (Photinus pyralis), sequence (P08659 whole entry, looked up): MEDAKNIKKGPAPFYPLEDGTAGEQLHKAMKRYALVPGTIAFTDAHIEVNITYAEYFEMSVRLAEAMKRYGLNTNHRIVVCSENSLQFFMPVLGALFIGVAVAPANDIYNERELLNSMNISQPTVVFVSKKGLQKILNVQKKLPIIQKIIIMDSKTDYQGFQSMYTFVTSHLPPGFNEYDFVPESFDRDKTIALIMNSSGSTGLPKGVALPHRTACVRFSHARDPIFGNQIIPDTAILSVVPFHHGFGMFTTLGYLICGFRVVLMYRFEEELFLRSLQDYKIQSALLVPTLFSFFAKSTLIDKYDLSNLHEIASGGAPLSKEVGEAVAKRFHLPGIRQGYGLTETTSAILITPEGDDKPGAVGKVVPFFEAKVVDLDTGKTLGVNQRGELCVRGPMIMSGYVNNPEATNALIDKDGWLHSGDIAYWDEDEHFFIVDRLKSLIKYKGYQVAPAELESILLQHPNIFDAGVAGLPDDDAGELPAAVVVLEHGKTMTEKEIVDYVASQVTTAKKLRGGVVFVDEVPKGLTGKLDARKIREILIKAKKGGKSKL
Thyrotropin receptor (Homo sapiens), sequence (P16473 whole entry, looked up): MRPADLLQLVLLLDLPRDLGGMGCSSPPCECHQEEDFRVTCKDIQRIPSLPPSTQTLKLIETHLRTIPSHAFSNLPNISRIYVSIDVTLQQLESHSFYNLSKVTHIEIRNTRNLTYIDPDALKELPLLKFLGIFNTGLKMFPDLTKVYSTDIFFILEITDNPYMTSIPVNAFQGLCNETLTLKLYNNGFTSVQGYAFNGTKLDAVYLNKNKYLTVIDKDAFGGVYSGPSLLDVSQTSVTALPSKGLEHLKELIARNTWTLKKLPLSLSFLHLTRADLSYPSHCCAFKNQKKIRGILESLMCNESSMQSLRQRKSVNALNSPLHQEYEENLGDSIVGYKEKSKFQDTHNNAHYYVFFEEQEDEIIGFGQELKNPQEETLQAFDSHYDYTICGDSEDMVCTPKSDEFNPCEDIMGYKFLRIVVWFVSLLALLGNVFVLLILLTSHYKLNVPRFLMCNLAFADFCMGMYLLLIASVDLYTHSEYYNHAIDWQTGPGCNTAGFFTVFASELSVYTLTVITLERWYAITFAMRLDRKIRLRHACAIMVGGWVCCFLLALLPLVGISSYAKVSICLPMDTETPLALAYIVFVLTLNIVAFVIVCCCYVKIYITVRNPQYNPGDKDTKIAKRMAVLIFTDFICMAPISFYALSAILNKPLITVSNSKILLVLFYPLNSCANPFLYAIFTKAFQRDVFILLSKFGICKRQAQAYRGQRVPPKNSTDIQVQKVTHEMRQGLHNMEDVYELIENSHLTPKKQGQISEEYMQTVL

SMILES	Potency [1]	Potency [2]	Potency [3]	Potency [4]	Potency [5]	Potency [6]	Potency [7]	Potency [8]	Potency [9]	Potency [10]	Potency [11]	Potency [12]	Potency [13]	Potency [14]	outcome [15]	outcome [16]
Nc1ccc2c(c1)Cc1ccccc1-2	inactive	inactive	10.8 µM (active)	inactive	39.7 µM (active)	inactive	inactive	inactive	48.3 µM (active)	inactive	inactive	–	–	–	–	–
Clc1ccccc1	inactive	inactive	inactive	inactive	inactive	inactive	inactive	inactive	inactive	inactive	inactive	inactive	inactive	–	–	–
CN1C[C@H](C(=O)N[C@]2(C)O[C@@]3(O)[C@@H]4CCCN4C(=O)[C@H](Cc4ccccc4)N3C2=O)C=C2c3cccc4[nH]cc(c34)C[C@H]21	22 µM (active)	–	–	24.4 µM (active) and 9.01 µM (active)	40.1 µM (active)	inactive	inactive	–	inactive	inactive	–	–	–	inactive	–	–
C[C@]12C=CC3=C4CCC(=O)C=C4CC[C@H]3[C@@H]1CC[C@@H]2O	inactive	–	–	inactive	inactive	inactive	inactive	inactive	–	inactive	–	–	–	inactive	–	–
CC(C)(C)CC(C)(C)c1ccc(O)cc1	17.4 µM (active) and 23.9 µM (active)	–	–	–	inactive	inactive	inactive	–	–	–	–	–	6.86 µM (active) and 13.3 µM (active)	43.3 µM (active)	–	–
CC(C)(C#N)C(C)(C)C#N	inactive	–	–	inactive	inactive	inactive	inactive	–	inactive	inactive	inactive	inactive	–	inactive	–	–
COc1ccccc1N1CCNCC1	inactive	–	–	inactive	inactive	inactive	inactive	–	–	inactive	–	–	inactive	inactive	inactive	inactive
CC(=O)OC(c1ccccc1)C(Cl)(Cl)Cl (stereo unspecified)	inactive	–	–	inactive	inactive	inactive	inactive	–	–	inactive	–	–	inactive	inactive	–	–
CC(C)OC(=O)Cc1ccccc1	inactive	–	–	inactive	inactive	inactive	inactive	–	–	inactive	–	–	inactive	inactive	–	–
CCCC[N+](CCCC)(CCCC)CCCC	inactive	–	inactive	inactive	inactive	inactive	inactive	–	–	inactive	–	inactive	–	inactive	–	–
CC(C)[C@@H](C(=O)O[C@@H](C#N)c1cccc(Oc2ccccc2)c1)c1ccc(Cl)cc1	inactive	–	–	inactive	inactive	inactive	inactive	–	19.6 µM (active) and inactive	inactive	–	–	–	inactive	–	–
CCCC(C)(COC(N)=O)COC(=O)NC(C)C (stereo unspecified)	inactive	–	–	inactive	inactive	inactive	inactive	inactive	inactive	inactive	inactive	inactive	inactive	inactive	–	–
NC(=O)CF	inactive	–	–	inactive	inactive	inactive	inactive	inactive	inactive	inactive	–	–	inactive	inactive	–	–
C[Si](Cn1cncn1)(c1ccc(F)cc1)c1ccc(F)cc1	inactive	–	–	63.1 µM (active) and 48.6 µM (active)	inactive	–	inactive	–	–	–	39.8 µM (active) and 48.6 µM (active)	inactive	inactive	inactive	–	–
C[N+]1(CCC(C(N)=O)(c2ccccc2)c2ccccc2)CCCCC1	inactive	–	inactive	inactive	inactive	inactive	inactive	–	–	inactive	–	–	inactive	inactive	–	–
O=[N+]([O-])O[C@H]1CO[C@H]2[C@@H]1OC[C@H]2O[N+](=O)[O-]	inactive	–	–	inactive	inactive	inactive	inactive	–	–	inactive	inactive	inactive	inactive	inactive	–	–
CCCCCCCCCCCC[N+](C)(C)CCOc1ccccc1	8.71 µM (active) and 12 µM (active)	–	–	61.1 µM (active) and 26.6 µM (active)	inactive	–	–	–	inactive	61.1 µM (active) and 29.8 µM (active)	–	inactive	48.6 µM (active) and inactive	61.1 µM (active)	–	–
